Only some compounds are listed: those with a hit (about 1.5% of all), similar ones and a draw of the others.
Bcl-xL primary = blocks human Bcl-xL binding to Bim BH3 peptide. GST-Bcl-xL / FITC-Bim BH3 peptide fluorescence polarization. 320,000 tested, 0.7% active. Q07817. inhibition, % at 10.9 µM;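 active = inhibition above the mean of all tested compounds plus 3 SD, cutoff set per campaign, cut at about 30% in these data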;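 also: 0% = DMSO wells and 100% = unlabeled Bim-BH3 peptide competitor; inhibitors lower millipolarization by displacing the labeled peptide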
Target sequence (Q07817 whole entry, looked up): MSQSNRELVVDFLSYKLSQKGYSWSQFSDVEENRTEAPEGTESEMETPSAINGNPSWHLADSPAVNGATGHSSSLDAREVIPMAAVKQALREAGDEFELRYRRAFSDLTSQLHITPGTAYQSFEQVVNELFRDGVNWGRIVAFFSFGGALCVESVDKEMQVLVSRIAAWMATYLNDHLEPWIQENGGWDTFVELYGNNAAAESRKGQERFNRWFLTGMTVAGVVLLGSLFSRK
IDE cell inh = cellular human IDE inhibition | P14735 | HEK cells, FAbetaB cleavage, fluorescence polarization | inhibition, % at 5.59 µM | 320,000 tested, 0.41% active;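 active = percent inhibition above the average of all tested compounds plus 3 SD, set per screening campaign, cut at about 16% in these data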;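 also: IDE supplied by intact live HEK cells; FP after avidin binding of uncleaved biotin substrate so inhibition keeps polarization high; 0% = DMSO wells and 100% = 60 µM reference IDE inhibitor Ii1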
MCL1-BIM inh = inhibitors of human MCL1 binding to BIM-BH3 peptide; AID 2057; Q07820; 320,000 tested, 0.68% active; GST-MCL1 / FITC-Bim-BH3 fluorescence polarization; inhibition, % at 10.9 µM;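 active = inhibition above the mean inhibition of all tested compounds plus 3 SD, set per campaign, cut at about 40% in these data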;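 also: 0% = DMSO wells and 100% = unlabeled Bim-BH3 peptide control; higher means more loss of mP so more displacement of Bim peptide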
Target sequence (Q07820 whole entry, looked up): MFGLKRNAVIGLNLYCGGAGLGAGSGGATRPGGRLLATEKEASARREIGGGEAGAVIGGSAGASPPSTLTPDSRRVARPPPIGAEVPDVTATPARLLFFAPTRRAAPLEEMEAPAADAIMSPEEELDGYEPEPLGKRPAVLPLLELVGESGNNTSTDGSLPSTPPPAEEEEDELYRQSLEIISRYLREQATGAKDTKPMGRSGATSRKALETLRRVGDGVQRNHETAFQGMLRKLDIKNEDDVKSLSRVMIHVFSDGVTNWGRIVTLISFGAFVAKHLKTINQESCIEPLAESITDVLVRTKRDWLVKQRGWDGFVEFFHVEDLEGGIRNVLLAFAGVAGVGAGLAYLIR
MEX-5 binding = C. elegans MEX-5 TCR-2 RNA binding activity. AID 1832. 300,000 tested, 0.38% active. Q9XUB2. MEX-5/FITC-TCR2 RNA binding, fluorescence polarization; active compounds read low. activity score (negative = inhibition of binding), % at 10 µM;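 active = inhibition past about -25% in most replicates, and total fluorescence under double the plate's negative control median, limit read from the data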;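 also: 0% = DMSO and -100% = 5 µM competing unlabeled TCR2 RNA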
IDE act = activators of human insulin-degrading enzyme in cells. HEK cells, FAbeta-B cleavage, fluorescence polarization; 0% vehicle, 100% cell-free pure enzyme wells. activation, % at 5.96 µM. P14735. 340,000 tested, 0.073% active;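 active = activation above the mean of all tested compounds plus 3 SD, set per screening campaign, cut at about 17% in these data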
GLD-1 RNA inh = GLD-1-TGE RNA interaction inhibition (C. elegans) | Q17339 | purified GLD-1 + fluorescein TGE RNA, fluorescence polarization | inhibition, % at 5.96 µM | 320,000 tested, 0.44% active;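 active = percent inhibition above a per-plate cutoff, the plate mean of test compounds plus 3 SD, cut at about 30% in these data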;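 also: 0% = DMSO wells with GLD-1 and probe and 100% = wells lacking GLD-1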
GLD1 RNA confirm = GLD-1 TGE RNA interaction inhibition, confirmation; shares compounds with GLD-1 RNA inh; GLD-1/FL-TGE RNA fluorescence polarization, biochemical; inhibition, % at 5.96 µM; 550 tested, 10% active; AID 2459;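 active = average inhibition across triplicates above the hit cutoff set in the primary screen, cut at about 32% in these data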;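 also: 0% = GLD-1 with RNA probe and DMSO and 100% = wells lacking GLD-1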
The depositor's hits bear a star; . = not tested or not shown.

SMILES | Bcl-xL primary | IDE cell inh | MCL1-BIM inh | MEX-5 binding | IDE act | GLD-1 RNA inh | GLD1 RNA confirm
N#Cc1ccccc1OCC(=O)NNC(=O)CNC(=O)c1cccc(Br)c1 | 0.8 | -2.6 | 9.8 | . | -2.0 | 0.1 | 0.6
CCN1C(=O)N/C(=C/c2ccc(C)o2)C1=O | 22.1 | -1.0 | 28.3 | -4.9 | -2.1 | 42.8* | -9.9
CCCNC(=O)c1onc(CSc2ccc(Cl)cc2)c1C(=O)NCCC(C)C | 8.2 | 0.2 | 10.5 | 2.2 | 2.5 | 44.2* | -6.0
O=[N+]([O-])c1cc([N+](=O)[O-])c(Oc2ccc(Br)cc2Br)cc1NN1CCCCC1 | -4.1 | -4.7 | -7.0 | -0.6 | 1.0 | 100.4* | -0.5
Cc1ccc(/C=C/c2nc3ccccc3[nH]2)o1 | 40.3* | -1.2 | 34.0 | 0.8 | -5.1 | 31.9* | 2.8
CCOc1ncccc1C(=O)OCC(=O)NC(=O)c1ccccc1 | 3.4 | 0.1 | 3.2 | . | 2.3 | 0.8 | .
COc1ccc(N2CC(C(=O)Nc3cccc(OC(C)C)c3)CC2=O)cc1 (stereo not given) | -2.9 | 0.4 | -1.1 | 1.1 | -1.1 | 3.4 | .
COc1ccc2c(c1)cc(C(=O)N[C@@H](Cc1ccccc1)C(=O)O)n2C | 25.5 | 1.1 | 17.1 | 1.2 | 4.9 | 43.9* | -1.9
CCN(CC)C(=O)CSc1nnc2nnc3cc(C)ccc3n12 | 28.0 | 7.5 | 32.0 | -4.2 | 8.3 | 41.5* | 23.2
O=C(c1ccccc1C(=O)N1CCN(c2ccccc2)CC1)N1CCN(c2ccccc2)CC1 | 46.1* | -0.1 | 46.1* | . | -5.1 | 37.8* | 11.4
O=C(NCC1CCCN(C(=O)Cc2ccccc2Cl)C1)c1ccc(F)cc1 (stereo not given) | 1.8 | 0.7 | 4.3 | 1.1 | 6.3 | -9.3 | .
CCOC(=O)c1cc2sccc2n1CC(=O)C(C)(C)C | 0.9 | 0.9 | -1.3 | -0.3 | 0.8 | 1.9 | .
COc1ccc(C(=O)NCC(=O)OCC(=O)Nc2ccc(C)c(S(=O)(=O)N(C)C)c2)cc1OC | 0.6 | -3.4 | 0.7 | -2.6 | 2.7 | 4.4 | .
COc1ccc(OC)c(C=Nc2ccccc2-c2nc3ccccc3[nH]2)c1 | 7.9 | -0.5 | -1.2 | 1.6 | 2.4 | -4.1 | .
CN1CC2=Cc3ccccc3OC23Oc2ccccc2C=C3C1 | 14.4 | 2.8 | 15.9 | -8.3 | 0.1 | 33.5* | 38.5*
CC(=O)C1=C(C)OC(N)=C(C#N)C1c1cccc2ccccc12 (stereo not given) | 16.7 | 3.4 | 10.5 | -2.9 | -0.1 | 9.0 | .
O=C(O)c1cc(=S)nc[nH]1 | . | . | . | . | -4.4 | . | .
COc1cc(/C=C(\C#N)c2nc3ccccc3[nH]2)cc(Br)c1OCc1ccc(F)cc1 | 4.6 | -3.2 | -4.8 | -5.9 | 0.0 | 97.3* | -2.0
CC(=O)[C@@H]1[C@@H](C(=O)c2ccc(F)cc2)[C@]2(C(=O)Nc3ccccc32)[C@H]2C=Cc3cc(F)ccc3N12 | 10.2 | -2.2 | 3.0 | 2.6 | 5.2 | 7.0 | .
Cc1onc(-c2ccccc2)c1C(=O)OCC(=O)NCc1ccc(F)cc1 | 29.6 | 0.8 | 28.1 | 0.2 | 1.8 | 30.8* | -3.7
C#CCOCCOCCOCCNc1nc(N2CCN(C(=O)[C@H]([C@@H](C)CC)n3cc([C@@H](N)CO)nn3)CC2)nc(N2CCN(C(=O)[C@H]([C@@H](C)CC)n3cc([C@@H](N)CO)nn3)CC2)n1 | . | . | . | -5.2 | . | . | .
Clc1ccc(/C=N/c2c(-c3ccco3)nc3ccccn23)cc1 | 39.1* | -2.5 | 47.0* | -6.1 | -3.3 | 45.2* | 43.8*
CCCCNc1c(-c2ccc(SC(C)CC)cc2)nc2cnccn12 (stereo not given) | . | -3.5 | . | . | 19.6* | 43.0* | 3.4
CCN(CC)S(=O)(=O)c1ccc(N2CCCC2)c(NS(=O)(=O)c2ccccc2)c1 | 13.0 | 6.3 | 9.4 | -2.0 | -2.5 | 13.9 | .
O=C(NCc1cc(C(F)(F)F)ccc1Cl)c1cccc2c1C(=O)c1ccc(Cl)cc1S2(=O)=O | . | 0.3 | . | . | . | -1.4 | .
SMILES | Bcl-xL primary | IDE cell inh | MCL1-BIM inh | MEX-5 binding | IDE act | GLD-1 RNA inh | GLD1 RNA confirm
O=C1C2CC=C(Cl)CC2C(=O)N1CC1OCCc2ccccc21 (stereo not given) | 10.8 | -3.0 | 6.7 | -6.6 | 1.4 | 1.9 | .
Nc1c(C(=O)OCC(=O)Nc2cccc([N+](=O)[O-])c2)[nH]c(=O)[nH]c1=O | . | -1.8 | . | . | -0.3 | 33.2* | 13.9
Cc1ccc(CNc2ncc(-c3ccc4c(c3)OCO4)n2C)cc1 | 8.3 | -6.2 | 6.0 | 0.3 | 0.7 | -7.2 | .
Cc1ccc(S(=O)(=O)N(C)Cc2ccc(C(=O)N/N=C3\CCCC(=O)C3)cc2)cc1 | 2.2 | -4.4 | 3.4 | -3.8 | -1.2 | 49.1* | 2.8
COc1ccc(-n2nc(C(=O)NCC(=O)NC3CCCC(C)C3C)c3ccccc3c2=O)cc1 (stereo not given) | 8.1 | 4.2 | 13.8 | 3.5 | -2.1 | 33.3* | -1.0
Cc1nn2c3ccccc3n(C)c2nc1=O | 4.0 | 4.8 | 8.8 | -2.0 | 5.6 | -2.2 | .
CC(=O)Nc1cccc(Oc2nc(-c3ccccn3)nc3ccccc23)c1 | 1.0 | 1.9 | -3.8 | -34.7* | . | 31.2* | -3.3
Cc1cc2ccccc2n1CCNC(=O)c1ccc(Br)o1 | 34.2* | 1.5 | 48.0* | -19.7 | 6.9 | 36.4* | 10.8
CC1(OC(=O)c2cccs2)C(=O)C=C2C=C(c3ccc(C#N)cc3)OC=C2C1=O (stereo not given) | 4.2 | 0.0 | 3.5 | -20.3 | . | 6.3 | .
COC(=O)C(N)Cc1ccc(O)c(O)c1 (stereo not given) | 10.6 | 4.5 | 11.1 | -15.5 | 6.6 | 70.5* | 6.7
COc1ccc(OC)c(Nc2cc3ccccc3c(=O)[nH]2)c1 | 7.3 | 4.8 | -2.3 | -8.2 | 0.3 | 42.4* | 4.2
CCN(CC(=O)Nc1c(F)cccc1F)C(=O)C1COc2ccccc2O1 (stereo not given) | -0.2 | 4.9 | 1.6 | . | -0.2 | 3.0 | .
COc1ccccc1N(C)S(=O)(=O)c1ccc(C(=O)OCC(=O)N(C(C)C)C(C)C)cc1 | 8.9 | 9.0 | 2.2 | 1.4 | 4.9 | 2.1 | .
C=CCOC(=O)C1=C(C)OC(N)=C(C#N)C1c1ccc2c(c1)OCO2 (stereo not given) | 3.7 | -3.2 | -2.8 | 5.0 | -4.2 | -3.2 | .
Cn1c(=O)c(/C=C/c2ccccc2)nc2ccccc21 | 35.3* | 2.1 | 41.4* | -2.3 | 12.2 | 41.0* | 1.4
CCOc1ccc(NS(=O)(=O)c2ccc(C(=O)N(C)Cc3cccc(OC)c3OC)cc2)cc1 | 2.7 | -1.9 | -1.6 | -1.4 | 2.7 | 2.6 | .
CCOC(=O)c1cc2c(ccn2C)n1CC(=O)N1CCN(c2cccc(C(F)(F)F)c2)CC1 | 2.0 | -2.0 | 4.1 | 0.5 | 0.6 | 39.9* | 46.7*
